Laboratory results as given in PubChem BioAssay (NCATS).
Results filed as inconclusive are left out. Unmarked numbers belong to inactive results. Active and inactive are the calls of the source. Calls come from the whole dose curve; as a rule, active = well fitted curve in the direction sought with a large enough effect; inconclusive = small, poorly fitted or top-dose-only effect, or another doubt; inactive = no such curve, though single readings can be large; an effect the other way counts as inactive or inconclusive.

Tests used:
[1] = Viability qHTS for spleen associated tyrosine kinase inhibitor (SYKi) drug resistant MV4-11 cells (AID 1963824); details: SYKi-resistant MV4-11 viability, CellTiter-Glo, 72 h; series mostly up to 45 µM; note: nearly all actives have a fitted effect of over 35% in size
Summary of the method: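 CellTiter-Glo luminescence, read 10 min after reagent addition, reports viability after a 72 hr compound exposure. Cells are an MV4-11 line made resistant to SYK inhibition, seeded at 500 per well onto compound-containing plates.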

[2] = Cellular viability qHTS for adrenocortical cancer (ACC) cell line SW-13 (AID 1963989); details: SW-13 ACC cells viability, CellTiter-Glo, 48 h; activity (max response): stronger effect = lower value; note: nearly all actives have a fitted effect of over 65% in size;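 for activity (max response): cells grown in serum-free medium with ITS supplement; % is set by controls: 0 for no effect and ±100 for the full control effect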
Summary of the method: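 Viability was read as CellTiter-Glo luminescence after 48 h compound treatment (up to 46 uM final) of SW-13 cells grown serum-free; titration curves were fit with a four-parameter logistic model to give IC50 and efficacy.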

[3] = Cellular viability qHTS for adrenocortical cancer (ACC) cell line NCI-H295R (AID 1963990); details: CellTiter-Glo ATP luminescence, 48 h; series mostly up to 46.1 µM; note: nearly all actives have a fitted effect of over 60% in size
Summary of the method: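 CellTiter-Glo ATP luminescence, read 48 h after compound addition, measured viability of NCI-H295R adrenocortical cells grown serum-free with ITS. Final concentrations spanned up to 46 uM. Data normalized to DMSO and doxorubicin, fitted for IC50 and maximal response.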
Potency is the fitted concentration of half-maximal effect.

For `COc1cc(N)c(Cl)cc1C(=O)NC1CCN(Cc2ccccc2)CC1`, which Potency [1] is on record?
The Potency was “inactive”.

What about the activity (max response) [2] of the same compound?
Its activity (max response) is -15.7%.

And the Potency [3]?
The Potency was “inactive”.

Which results are given for `C/C=C1\NC(=O)[C@H]2CSSCC/C=C\[C@H](CC(=O)N[C@H](C(C)C)C(=O)N2)OC(=O)[C@H](C(C)C)NC1=O`?
Potency [1]: 0.0074 µM (active); Potency [2]: 0.0126 µM (active); Potency [3]: 0.0631 µM (active)

For `O=C(CO)[C@@H](O)[C@H](O)[C@@H](O)CO`, which Potency [1] is on record?
The Potency was “inactive”.

What about the activity (max response) [2] of the same compound?
Its activity (max response) is 0.0107%.

What about the Potency [3] of the same compound?
Its Potency is “inactive”.

Which Potency [1] does the source give for `CC(C(=O)O)c1ccc2c(c1)[nH]c1ccc(Cl)cc12` (configuration not stated) here?
Its Potency is “inactive”.

What about the activity (max response) [2] of the same compound?
The activity (max response) was -19.1%.

What about the Potency [3] of the same compound?
Its Potency is “inactive”.

What does the source list for `COc1cc(NC(C)CCCN)c2ncccc2c1` (configuration not stated)?
Potency [1]: 5.31 µM (active); Potency [2]: 4.61 µM (active); Potency [3]: 8.2 µM (active)

Which Potency [1] does the source give for `Cn1ncc(Cl)c1-c1cc(C(=O)NC(CN)Cc2ccc(F)c(F)c2)oc1Cl` (configuration not stated) here?
The Potency was 4.68 µM (active).

And the Potency [2]?
The Potency was 28.2 µM (active).

What about the Potency [3] of the same compound?
Its Potency is 3.16 µM (active).

For `O=C(O)CC1CCC(c2ccc(-c3ccc(Nc4ccc(C(F)(F)F)nc4)cn3)cc2)CC1` (configuration not stated), which Potency [1] is on record?
The Potency was 18.6 µM (active).

What about the activity (max response) [2] of the same compound?
Its activity (max response) is -23.1%.

And the Potency [3]?
The Potency was “inactive”.

For `CCN(Cc1ccncc1)C(=O)C(CO)c1ccccc1` (configuration not stated), which Potency [1] is on record?
Its Potency is “inactive”.

And the activity (max response) [2]?
The activity (max response) was -0.134%.

What about the Potency [3] of the same compound?
The Potency was “inactive”.

For `c1cc(Nc2cc(C3CC3)[nH]n2)nc(Nc2ccc3nc[nH]c3c2)n1`, which Potency [1] is on record?
Its Potency is 0.0184 µM (active).

What about the Potency [2] of the same compound?
Its Potency is 0.224 µM (active).

And the Potency [3]?
Its Potency is 8.91 µM (active).

Which results are given for `N[C@H](C(=O)O)c1ccc(O)cc1`?
Potency [1]: inactive; activity (max response) [2]: 5.01%; Potency [3]: inactive

Which results are given for `O=C1OC2(CCC(C(=O)Nc3ccn(-c4ccccc4F)n3)CC2)c2cnccc21` (configuration not stated)?
Potency [1]: 4.17 µM (active); Potency [3]: inactive
